Laboratory results: PubChem BioAssay AID1224921 (Broad Institute, 2016)
The whole screen tested about 1,400 compounds, of which about 350 (25%) were called active. Roughly 2% stayed inconclusive and do not appear here. No rule for the calls is given here. Not all results are given here. Measured potencies and affinities stand elsewhere.

Experiment: C. difficile growth inhibition, confirmation, 4-point retest (AID 1224921);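 also: plate controls were DMSO wells for no effect and levofloxacin 16 µg/mL wells for full effect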
Settings: Clostridioides difficile clinical isolate growth, OD600, 24 h, active compounds read low; at 30 µM unless noted

Max activity, inactive:
COc1cccc(C#Cc2ccc([C@@H]3[C@@H](C#N)N(C(=O)C4CCCCC4)[C@H]3CO)cc2)c1 32.5%, COc1ccccc1C#Cc1ccc([C@H]2[C@@H](C#N)N(C(=O)C3CCC3)[C@H]2CO)cc1 29.5% [at 8 µM], COc1ccccc1C#Cc1ccc([C@H]2[C@@H](CO)N(C(=O)C3CC3)[C@H]2C#N)cc1 12.6%, COc1ccccc1C#Cc1ccc([C@@H]2[C@@H](C#N)N(C(=O)C3CCCCC3)[C@H]2CO)cc1 30.9%, COc1ccccc1C#Cc1ccc([C@@H]2[C@@H](CO)N(C(=O)C3CCCCC3)[C@H]2C#N)cc1 12.6% [at 1.95 µM], N#C[C@H]1[C@@H](c2ccc(C#Cc3ccccc3F)cc2)[C@@H](CO)N1C(=O)C1CCC1 -4.04%, N#C[C@@H]1[C@@H](c2ccc(C#Cc3cccc(F)c3)cc2)[C@H](CO)N1C(=O)C1CCC1 24.5% [at 0.5 µM], COc1cccc(C#Cc2ccc([C@H]3[C@@H](CO)N(C(=O)C4CCC4)[C@H]3C#N)cc2)c1 29% [at 8 µM], C[C@H](C(=O)N(C)C[C@@H]1OCc2ccccc2-c2ccccc2C(=O)N([C@H](C)CO)C[C@H]1C)c1ccccc1 -11.2% [at 1.95 µM], CCCC(=O)Nc1ccc2c(c1)C(=O)N(C)C[C@@H](OC)[C@H](C)CN(Cc1ccccc1)[C@@H](C)CO2 26.7%, O=C(C[C@H]1CC[C@H](NC(=O)C2CCOCC2)[C@@H](CO)O1)Nc1nccs1 -4.31% [at 1.95 µM], C[C@H]1CN([C@@H](C)CO)S(=O)(=O)c2ccc(C#Cc3ccc(F)cc3)cc2O[C@@H]1CN(C)S(C)(=O)=O -17.5% [at 1.95 µM], CCCC#Cc1ccc2c(c1)O[C@H](CN(C)Cc1ccncc1)[C@H](C)CN([C@@H](C)CO)S2(=O)=O -13.4% [at 8 µM], CCCC(=O)Nc1ccc2c(c1)OC[C@@H](C)N(C(=O)c1ccccc1F)C[C@@H](C)[C@H](OC)CN(C)C2=O -11% [at 1.95 µM], CO[C@@H]1CN(C)C(=O)c2cc(NC(=O)c3cccc(F)c3)ccc2OC[C@@H](C)N(C(C)=O)C[C@@H]1C 7.72%, C[C@@H]1CN([C@H](C)CO)C(=O)c2ccccc2-c2ccccc2CO[C@H]1CN(C)S(=O)(=O)c1ccc(Cl)cc1 34.1%, CCCN1C[C@H](C)[C@H](OC)CN(C)C(=O)c2cc(NC(=O)Nc3cccc(OC)c3)ccc2OC[C@@H]1C 17.5% [at 35 µM]
